Experimental findings from PubChem BioAssay (NCATS) are described below.

SMILES strings stand for the structures. Results filed as inconclusive are left out. Calls of active or inactive are those of the source. Calls come from the whole dose curve; as a rule, active = well fitted inhibition curve with a large enough effect; inconclusive = small, poorly fitted or top-dose-only effect; inactive = flat fitted curve, though single readings scatter. Where a SMILES comes first, the peptide text is derived from it. [ ]: non-standard residue; d: D form. ξ: configuration not given here. ξLac(3-iPr) = CC(C)CC(O)C(=O)O; NMeV = CN[CH](C(=O)O)C(C)C; βAla = NCCC(=O)O
% is set by controls: 0 for no effect and ±100 for the full control effect; potency is the fitted concentration of half-maximal effect.

One assay deals with HEK293. Nature of the assay: Cytotoxic Profiling of Annotated Libraries Using Quantitative High-Throughput Screening (AID 1296008). Note: nearly all actives have a fitted effect of over 60% in size. The following applies: Five cell lines viability, CellTiter-Glo ATP luminescence, 48-72 h; max response: active compounds read low. In a few lines: (§1)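 Cytotoxicity was measured as CellTiter-Glo ATP luminescence, read after 10 min at room temperature. Compound treatment of the cells lasted 48 or 72 hr at 37 degrees Celsius in a qHTS format.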
Background: Cellular ATP, detected with luciferase, serves as a proxy for viable cell number.
On to `CC(C)CC1OC(=O)C2CCCN2C(=O)CCNC(=O)C(Cc2ccccc2)NC(=O)C(C(C)C)N(C)C(=O)C(C(C)C)N(C)C1=O` (stereo unspecified) (cyclo([ξLac(3-iPr)][NMeV][NMeV]F[βAla]P); configuration not given here), for which the max response was 4% (inactive).
As for `COc1cc(Br)c(Nc2nc(-c3c(C)nc4ncccn34)cs2)c(Br)c1`, the Potency was 5800 nM (active).
With `CO[C@@H](C)Cn1c(=O)n(C)c2cnc3ccc(-c4cncc(C(C)(C)O)c4)cc3c21`, the Potency is 231 nM (active).
As to `C=C1C(=O)O[C@H](CCC)[C@H]1C(=O)O`, the max response is -3.38% (inactive).
Turning to `CC1(C)CC[C@]2(C(=O)O[C@@H]3O[C@H](CO)[C@@H](O)[C@H](O)[C@H]3O)CC[C@]3(C)C(=CCC4[C@@]5(C)CC[C@H](O[C@@H]6O[C@H](C(=O)O)[C@@H](O)[C@H](O[C@@H]7O[C@H](CO)[C@H](O)[C@H](O)[C@H]7O)[C@H]6O)C(C)(C)C5CC[C@]43C)C2C1` (stereo partly specified), the max response is 1.5% (inactive).
Regarding `C[C@@H]1O[C@@H](O[C@H]2[C@H](O[C@H]3[C@H](O[C@H]4CC[C@@]5(C)C(CC[C@]6(C)C5CC=C5[C@@H]7CC(C)(C)C[C@@H](O)[C@]7(C)CC[C@]56C)[C@@]4(C)CO)O[C@H](C(=O)O)[C@@H](O)[C@@H]3O)OC[C@H](O)[C@@H]2O)[C@H](O)[C@H](O)[C@H]1O` (stereo partly specified), the max response is -4.78% (inactive).
As for `COc1cc(Br)c(S(=O)(=O)Nc2ccc(C(F)(F)F)c(O[C@@H]3CCN(C)C3)c2)cc1OC`, the max response is -36.5% (inactive).

A further assay has as its system KB-3-1. The assay is described as above. The following applies: Five cell lines viability, CellTiter-Glo ATP luminescence, 48-72 h; max response: active compounds read low. An outline of the steps:
as §1
Take `Cc1[nH]c2ccccc2c1CCNC(=O)c1ccccc1F`: the max response was 3.4% (inactive).
Still for that read-out and setting: in the case of `C/C=C/c1ccc2oc(-c3ccc(O)c(OC)c3)c(C)c2c1` it was 6.52% (inactive).
`NC(=O)[C@H](O[C@@H]1O[C@H](CO)[C@@H](O)[C@H](O)[C@H]1O)c1ccccc1`: the molecule was called inactive.
For the molecule `N[C@@]1(C(=O)O)CC[C@H]2[C@H](C(=O)O)[C@H]21`, the max response is 2.99% (inactive).
Consider `COc1cc(C2c3cc4c(c(O)c3CC(CO)C2C(=O)O)OCO4)cc(OC)c1O` (stereo unspecified), for which the Potency was 2000 nM (active).
In the case of `O=S(=O)(Nc1ccccn1)c1ccc(N=Cc2c(O)[nH]c3ccc4ncsc4c23)cc1`, the max response was -4.18% (inactive).
As to `C[C@H](NC(c1cccc(C[P+](=O)O)c1)[C@H](C)O)c1ccc(Cl)c(Cl)c1` (stereo partly specified), the molecule was classed as inactive.
Consider `O=C1CSc2ccccc2N1Cc1cccc(C(F)(F)F)c1`, for which the max response is -14% (inactive).
For `C/C=C1\[C@H](O[C@@H]2O[C@H](CO)[C@@H](O)[C@H](O)[C@H]2O)OC=C2C(=O)OCCc3ccc(O)c(c3)Oc3ccc(cc3)CCOC(=O)C[C@H]21`, the max response is -9.35% (inactive).
Take `CN1CCN(Cc2ccc(-c3cnc4[nH]cc(-c5ccc6[nH]ccc6c5)c4c3)cc2)CC1`: the Potency is 9200 nM (active).
In the case of `CC/C=C\C/C=C\C/C=C\CCCCCCCC(=O)OCC(O)COC1OC(CO)C(O)C(O)C1O` (stereo unspecified), the molecule was classed as inactive.
`Cc1cc(Nc2cc(N3CCN(C)CC3)nc(/C=C/c3ccccc3)n2)n[nH]1`: the Potency is 1160 nM (active).
`CC(C)C(CO)Nc1nc(Nc2ccc(C(=O)O)c(Cl)c2)c2ncn(C(C)C)c2n1` (stereo unspecified): the max response is 1.82% (inactive).
For `COc1cc(Nc2nc3ccccc3nc2NS(=O)(=O)c2ccc(NC(=O)c3ccc(OC)c(C)c3)cc2)cc(OC)c1`, the molecule was called inactive.
On the same count and under the same terms, in the case of `Cc1c2cc(c(C(=O)O)c1C)OC1OC(C(O)C(O)C1O)C(O)C(O)C1OC(O2)C(O)C(O)C1O` (stereo unspecified) it was “inactive”.
With `CC(=O)OC[C@@]12C(=O)C[C@@H](C)[C@]3(C[C@@H](c4ccoc4)O[C@H]3OC(C)=O)[C@H]1CCC[C@]21CO1`, the max response is -1.02% (inactive).
The same measure, in the same setting: as for `CNC(=S)NS(=O)(=O)c1cc(CCNC(=O)c2cc(Cl)ccc2OC)ccc1OC`, the figure is -4.17% (inactive).
Still for that read-out and setting: in the case of `Cc1[nH]nc(C(F)(F)F)c1Cc1sc2c(c1C(=O)N1C[C@](C)(O)CO1)c(=O)n(C)c(=O)n2C(C)C` it was 1.3% (inactive).
As for `O=C1OCc2cc3cccc(O[C@@H]4O[C@H](CO)[C@@H](O)[C@H](O)[C@H]4O)c3c(O)c21`, the molecule was classed as inactive.
Regarding `C[C@@H]1C(=O)O[C@H]2[C@@H](O)C34[C@H]5C[C@@H](C(C)(C)C)C36[C@@H](OC(=O)[C@@H]6O)O[C@@]4(C(=O)O5)[C@@]12O` (stereo partly specified), the max response was -6.44% (inactive).
For `CC1OC(O[C@H]2CC[C@@]3(C)C(CC[C@]4(C)C3CC=C3C5CC(C)(C)CC[C@]5(C(=O)OC5OC(CO)C(OC6OC(COC7OCC(O)C(O)C7O)C(O)C(O)C6O)C(O)C5O)CC[C@]34C)C2(C)C)C(O)C(O)C1OC1OCC(OC2OCC(O)C(O)C2O)C(O)C1O` (stereo partly specified), the call was inactive.
Regarding `CC(C)Oc1ccc(C(=O)NC(CNC(=O)CN(C)C)Cc2ccc(-c3cn4cccc(C(C)O)c4n3)cc2)cc1Cl` (stereo unspecified), the Potency is 146 nM (active).
Turning to `CC[C@@](C)(Nc1ccnc(-c2c[nH]c3ncccc23)n1)C(=O)NCC(F)(F)F`, the molecule was classed as inactive.
Consider `C=C(C(=O)OC)C1C(O)CC2(C)C(=O)CCC(O)(CO)C2C1O` (stereo unspecified), for which the max response was -0.746% (inactive).
On to `COc1cc2ncnc(Nc3ccc(O)cc3)c2cc1OC`, for which the max response was 3.01% (inactive).
Take `CC(=O)NCC(=O)N1C2CCC1c1cc(Nc3ncc(C(F)(F)F)c(NC4CCC4)n3)ccc12` (stereo unspecified): the Potency is 1030 nM (active).
Still for that read-out and setting: as for `CNC(=O)c1ccccc1Nc1nc(Nc2ccc3c(c2OC)CCCC(N2CCN(CCO)CC2)C3)ncc1Cl` (stereo unspecified), the figure is 10300 nM (active); as for `CCN1CCN(Cc2ccc(Nc3ncc(F)c(-c4cc(F)c5nc(C)n(C(C)C)c5c4)n3)nc2)CC1`, 6510 nM (active).
On to `C[C@H](C(=O)NC1CCCC1)N(C(=O)Cn1nnc(-c2ccc3c(c2)OCO3)n1)C1CCCCC1`, for which the max response was 5.01% (inactive).
As for `COc1cc2c3c(cc4ccccc4c3c1O)NC2=O`, the outcome was inactive.
Consider `CCNC(=O)C1OC(n2cnc3c(N)nc(NCCc4ccc(CCC(=O)O)cc4)nc32)C(O)C1O` (stereo unspecified), for which the max response is -5.77% (inactive).
Turning to `CCN1CCN(Cc2ccc(NC(=O)Nc3ccc(Oc4cc(NC)ncn4)cc3)cc2C(F)(F)F)CC1`, the Potency was 6510 nM (active).
`CC(C)CC1OC(=O)C2CCCN2C(=O)CCNC(=O)C(Cc2ccccc2)NC(=O)C(C(C)C)N(C)C(=O)C(C(C)C)N(C)C1=O` (stereo unspecified) (cyclo([ξLac(3-iPr)][NMeV][NMeV]F[βAla]P); configuration not given here): the max response was 3.73% (inactive).
Take `COc1cc(Br)c(Nc2nc(-c3c(C)nc4ncccn34)cs2)c(Br)c1`: the Potency is 2310 nM (active).
Same read-out and setting: in the case of `CO[C@@H](C)Cn1c(=O)n(C)c2cnc3ccc(-c4cncc(C(C)(C)O)c4)cc3c21` it was 651 nM (active).
Consider `C=C1C(=O)O[C@H](CCC)[C@H]1C(=O)O`, for which the max response is 2.02% (inactive).
Same read-out and setting: in the case of `CC1(C)CC[C@]2(C(=O)O[C@@H]3O[C@H](CO)[C@@H](O)[C@H](O)[C@H]3O)CC[C@]3(C)C(=CCC4[C@@]5(C)CC[C@H](O[C@@H]6O[C@H](C(=O)O)[C@@H](O)[C@H](O[C@@H]7O[C@H](CO)[C@H](O)[C@H](O)[C@H]7O)[C@H]6O)C(C)(C)C5CC[C@]43C)C2C1` (stereo partly specified) it was 3.29% (inactive); in that of `C[C@@H]1O[C@@H](O[C@H]2[C@H](O[C@H]3[C@H](O[C@H]4CC[C@@]5(C)C(CC[C@]6(C)C5CC=C5[C@@H]7CC(C)(C)C[C@@H](O)[C@]7(C)CC[C@]56C)[C@@]4(C)CO)O[C@H](C(=O)O)[C@@H](O)[C@@H]3O)OC[C@H](O)[C@@H]2O)[C@H](O)[C@H](O)[C@H]1O` (stereo partly specified), -1.37% (inactive); in that of `COc1cc(Br)c(S(=O)(=O)Nc2ccc(C(F)(F)F)c(O[C@@H]3CCN(C)C3)c2)cc1OC`, -11.3% (inactive).
